# In the library only some 8% were active in any assay of this set; here they are far more common.
# HCV inh: inhibitors of hepatitis C virus infection | 3.4% of 340,000 active | Potency, µM (top dose mostly 41.8 µM), inactives show at the top dose activity change, negative = inhibition, hits mostly inhibitors | Huh7.5.1 HCVcc-Cre infection, luciferase reporter, 44 h; active = well fitted inhibition curve with a large enough effect; inconclusive = small, poorly fitted or top-dose-only effect, or another doubt; inactive = no such curve, though single readings can be large or run the other way; also: potency is read from the fitted curve at half-maximal effect; % is scaled to controls: 0 for no effect and ±100 for the full control effect
#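 Compounds are dispensed onto cells plated 4 h earlier at 1,000 per well, with HCVcc-Cre virus (about 0.5 moi) added next. Following 44 h of culture, luminescent signal is measured for 15 sec after 15 min with substrate at room temperature.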
# HCMV antiviral: inhibitors of human cytomegalovirus | HFF cells, HCMV-luciferase reporter, 72 h; active compounds read low | activity change, negative = inhibition, % at 57.5 µM | 4.5% of 410,000 active; in the data active = activity change below about -60%; inconclusive = no clear call, values can overlap the other calls; inactive = above about -39%; also: % is scaled to controls: 0 for no effect and ±100 for the full control effect
#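 Inhibition of viral replication was scored as loss of reporter luminescence in HFFs infected with HCMV-luciferase (MOI 1 PFU/cell) for 72 h; compounds tested at 2 doses, normalized to buffer and Salinomycin controls.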
# LASV entry inh: blocks Lassa virus binding to or entry into cells. Lassa virus pseudotype entry inhibition, cell reporter. Potency, µM (titrated, usually from 37.9 µM), without a hit: at the highest dose activity change, negative = inhibition, actives largely listed as inhibitors. 1.2% of 300,000 active. AID 540256; calls by dose curve; tested in HEK293 cells; also: potency is read from the fitted curve at half-maximal effect; % is scaled to controls: 0 for no effect and ±100 for the full control effect; nearly all actives have a fitted effect of over 50% in size
# Marburg entry inh: Marburg virus entry inhibition; Marburg virus pseudotyped entry inhibition, cell reporter; Potency, µM (top dose mostly 37.8 µM), for the others: at the highest dose activity change, negative = inhibition, most hits filed as inhibitors; 1.8% of 300,000 active; AID 540276; calls by dose curve; tested in HEK293 cells; also: potency is read from the fitted curve at half-maximal effect; % is scaled to controls: 0 for no effect and ±100 for the full control effect
# FMDV inh: antivirals against foot and mouth disease virus; Potency, µM (titrated, usually from 57.9 µM), inactives show at the top dose activity change, negative = inhibition, hits mostly inhibitors; 1.2% of 410,000 active; FMDV antiviral cell-based qHTS; calls by dose curve; tested in HEK293T cells; also: read-out not given here; potency is read from the fitted curve at half-maximal effect; % is scaled to controls: 0 for no effect and ±100 for the full control effect; nearly all actives have a fitted effect of over 45% in size
# SARS PLP yeast: SARS-CoV PLP inhibition in yeast. AID 485353. S. cerevisiae expressing SARS-CoV PLpro, growth rescue. Potency, µM (series often up to 32.9 µM), for inactives: top-dose activity, positive = growth rescue, actives largely listed as activators. 0.19% of 330,000 active; calls by dose curve; also: potency is read from the fitted curve at half-maximal effect; 0% is about no effect; nearly all actives have a fitted effect of over 55% in size
# * marks the source's active call; other numbers are inactive results; u = inconclusive; x = no result given; [ ] = remark or other dose.
SMILES,HCV inh,HCMV antiviral,LASV entry inh,Marburg entry inh,FMDV inh,SARS PLP yeast
COc1ccc(-c2csc(Nc3ccccn3)n2)cc1OC,8.91µM*,21.2,u,u,-1.9%,-19.2%
Cc1cccc(NC(=O)N2CCC(C(=O)c3ccc(F)cc3)CC2)c1,u,-63.8*,24.9%,-29.3%[46.1 µM],23.6%,-1.6%
Nc1ncnc2c1ncn2[C@@H]1O[C@H](COP(=O)(O)O)[C@@H](O)[C@H]1O,0.562µM*,45.4,x,x,4.8%,-34.2%
Cc1cccc(N=C2NN=C(c3c(C)[nH]c4ccccc34)CS2)c1,u,-98.9*,u,u,u,9.2%
COC(=O)C1=C(C)N(Cc2ccccc2C(F)(F)F)C(=NCc2cc(OC)c(OC)c(OC)c2)NC1c1ccc(Cl)cc1 (stereo not given),x,0.0,x,x,x,x
CNc1ccccc1C(C)(C)c1cc(-c2ccco2)n[nH]1,-16.2%,2.9,0.0%,4.1%,x,-3.7%
Cc1cccc(NC(=O)/C=C/c2ccc([N+](=O)[O-])s2)c1,11.2µM*,-97.7*,u,u,0.0%,-6.2%
C=CCc1cccc(/C=N/NC(=O)C(=O)Nc2ccc(C)cc2)c1O,11.0%,-9.6,0.4%,2.2%[46.1 µM],15.2%,0.8%
COc1ccc(CNC(=O)OCCN2CCN(S(=O)(=O)c3ccc(C)cc3)CCC2=O)cc1,-2.2%,-65.2*,3.6%,u,0.0%,-10.0%
CCC(=O)NC(=S)NNC(=O)COc1ccc(Br)cc1,3.1%,-20.2,17.1%,2.9%[46.1 µM],-1.9%,0.4%
O=C(Nc1cccc(Br)c1)c1ccc(Cl)c(S(=O)(=O)N2CCOCC2)c1,3.98µM*,-98.0*,u,u,x,-5.9%
COCCn1c(/C=C/c2ccccc2)nc2ccccc21,32.7%,5.8,u,10µM*,65.9%,-2.7%
O=C(CSc1nnc(Cc2cccs2)n1-c1ccccc1)NC1CCCCC1,-13.9%,-26.5,14.1µM*,-18.8%,7.0%,2.5%
Cc1cc(Cl)c2oc(C(=O)NCCN3CCCCC3CO)c(C)c2c1 (stereo not given),x,63.6,-2.3%,-7.8%,21.2%,3.7%
COc1cccc(C(C)(O)c2nc(-c3cccc(C#N)c3)cs2)c1 (stereo not given),x,-15.0,x,x,u,x
COc1ccc(Cn2c(C(=O)O)c(CNCCc3ccco3)c3ccc(OC)cc32)cc1,x,5.8,10.0%[46.1 µM],x,11.4%,x
O=C1C(Cl)=C(NCc2ccco2)C(=O)c2ccccc21,8.91µM*,-85.7*,-9.8%[46.1 µM],u,-18.4%,x
COc1ccccc1CN1CCCC(n2cc(C(=O)N3CCCC3)nn2)C1 (stereo not given),x,x,x,x,-18.3%,x
CCOC(=O)N1CCC(NC(=O)C2CCN(Cc3nc(-c4ccc(CC)cc4)oc3C)CC2)CC1,6.2%,33.3,x,x,-16.9%,x
CCCOc1ccc(CS[C@@H](CC(=O)O)C(=O)O)cc1,x,x,x,16.7%,x,x
Cn1c(=O)oc2cc(S(=O)(=O)N3CCC(C(=O)N4CC=C(c5ccccc5)CC4)CC3)ccc21,-8.0%,-72.6*,x,x,-20.7%,1.0%
C/C(=N\Nc1ccc(Cl)c(C(=O)O)c1)c1ccc[nH]1,7.0%,-9.8,11.3%[46.1 µM],-3.6%[46.1 µM],9.7%,-0.6%
Nc1ccc(C2(c3ccc(N)cc3)C(=O)Nc3ccccc32)cc1,1.2%,-62.2*,-6.1%,-13.1%,x,-2.4%
CC(C)(C)n1nnnc1C(C1CC1)N1C(=O)C(=O)c2ccccc21 (stereo not given),x,-77.5*,x,x,x,x
NC(=O)c1cc[n+](CC(=O)c2ccc(NC(=O)c3ccccc3)cc2)cc1,4.4%,12.3,x,x,0.2%,9.9%
SMILES,HCV inh,HCMV antiviral,LASV entry inh,Marburg entry inh,FMDV inh,SARS PLP yeast
COc1cnc(-c2ccccn2)nc1N(C)c1ccccc1,10µM*,-98.4*,u,u,8.4%,-8.1%
Clc1ccc2nc(N3CCNCC3)nc(-c3ccccc3)c2c1,10µM*,u,u,u,-24.6%,-9.0%
COc1ccc(OC)c(NC(=O)CN(Cc2ccc(F)cc2)C2CCCCC2)c1,u,-93.2*,u,u,u,-4.8%
CCN(CC)S(=O)(=O)c1ccc(N2C(=O)CC2(/C=C/c2ccccc2)C(=O)NC2CCCC2)cc1 (stereo not given),8.2%,-31.7,u,u,-15.5%,0.1%
COc1ccc(N2CCN(c3nc(NCCc4ccc(OC)c(OC)c4)nc(OC)n3)CC2)cc1,11.2µM*,-89.7*,u,u,25.1µM*,x
Cc1cc(C)c(OCCOCCn2c(-c3ccc(Cl)cc3)nc3ccccc3c2=O)c(C)c1,x,29.3,u,12.2%[46.1 µM],8.2%,x
CCOc1ccc(NC(=O)CSc2nnc(Cn3cnc([N+](=O)[O-])n3)n2CC)cc1,5.8%,-67.1*,10.1%,u,-3.4%,4.5%
CCN(CC)c1ccc(/C=N/NC(=O)c2cccc(S(=O)(=O)N3CCOCC3)c2)cc1,10µM*,47.1,-36.5%,8.3%,14.1µM*,-21.7%
Cc1ccc(NC(=O)Cn2c(=O)ccn(Cc3ccccc3)c2=O)cc1S(=O)(=O)N1CCOCC1,11.2µM*,0.0,x,x,-29.3%,x
CC1CCN(S(=O)(=O)c2cc(C(=O)NCCc3ccccc3)n(C)c2)CC1,x,-18.9,-0.1%[46.1 µM],x,-9.9%,x
Fc1cccc(F)c1/C=N/NC(=S)Nc1cccnc1,u,u,4.5%,-7.7%[46.1 µM],7.4%,2.9%
On1ccccc1=S,6.31µM*,-98.9*,x,x,u,x
C=CCn1c(SCCN2CCCC2)nc2c([nH]c3ccccc32)c1=O,-8.7%,86.5,-1.5%,u,-25.5%,0.8%
Cc1ccc2cc(/C=N/Nc3nc4ccccc4[nH]3)c(Cl)nc2c1,0.9%,4.8,x,x,7.2%,-15.9%
Cc1nnc(-c2ccco2)c2cn(-c3cccc(Br)c3)nc12,u,-29.1,u,-15.7%[46.1 µM],22.4µM*,4.0%
Cc1cc(N2C(=O)C(=O)/C(=C(/O)c3ccccc3)[C@H]2c2cccs2)no1,x,x,x,20.6%,x,x
COc1ccccc1NC(=O)c1ccc2oc(=O)c(S(=O)(=O)c3ccccc3)cc2c1,x,15.2,u,6.5%[46.1 µM],28.2µM*,x
Cc1ccc(S(=O)(=O)c2cc3c(=O)n4ccccc4nc3n(C3CCCCC3)c2=N)cc1,12.6µM*,33.3,30.0%,-1.0%,u,-0.4%
Cc1cccc(Nc2nc(N)c([N+](=O)[O-])c(N3CCC(C)CC3)n2)c1,u,-37.8,u,u,25.1µM*,-77.0%
O=C(NCc1ccccc1)c1cccc(COc2ccc3c(c2)CCC3)c1,-8.7%,148.4,u,u,-10.1%,-6.9%

# Screens from PubChem.
